Compound activity: PubChem BioAssay, NMMLSC
Most compounds without a hit are left out; they make up all but 1.2% or so of the library.
MEP2-GFP yeast: yeast TOR pathway MEP2-GFP modulation; S. cerevisiae MEP2-GFP strain, flow cytometry GFP, 3 h; 100% = DMSO control level; GFP response vs DMSO, % at 10 µM; 330,000 compounds, 0.51% hits;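 active = GFP response versus DMSO above a set limit, roughly screen mean plus 3 SD, cut at about 180% in these data; inconclusive = fewer than 70 cells counted for a yeast strain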;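 also: median GFP fluorescence of the barcode-gated MEP2-GFP cells per well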
LAP4-GFP MLPCN: modulators of TOR pathway LAP4-GFP in S. cerevisiae; S. cerevisiae LAP4-GFP multiplex, flow cytometry GFP, 3 h; median GFP as percent of DMSO wells; GFP response vs DMSO, % at 10 µM; 320,000 compounds, 0.34% hits; AID 2023;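 active = GFP response vs DMSO above a set limit, about the screen mean plus 3 SD, cut at about 150% in these data; inconclusive = under 70 cell events counted for the yeast strain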
DSG3 Ab inh: human desmoglein-3 autoantibody binding inhibition; P32926; DSG3-coupled beads, scFv-anti-DSG3-GFP binding, flow cytometry; hits give low values; binding (percent of control), % at 10 µM; 310,000 compounds, 0.48% hits; AID 588358;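 active = binding more than 3 SD below its plate's average and above zero; inconclusive = below that plate limit but binding exactly zero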;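 also: hits lower antibody fragment binding to DSG3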
Target sequence (P32926 whole entry, looked up, the tested form may be a part): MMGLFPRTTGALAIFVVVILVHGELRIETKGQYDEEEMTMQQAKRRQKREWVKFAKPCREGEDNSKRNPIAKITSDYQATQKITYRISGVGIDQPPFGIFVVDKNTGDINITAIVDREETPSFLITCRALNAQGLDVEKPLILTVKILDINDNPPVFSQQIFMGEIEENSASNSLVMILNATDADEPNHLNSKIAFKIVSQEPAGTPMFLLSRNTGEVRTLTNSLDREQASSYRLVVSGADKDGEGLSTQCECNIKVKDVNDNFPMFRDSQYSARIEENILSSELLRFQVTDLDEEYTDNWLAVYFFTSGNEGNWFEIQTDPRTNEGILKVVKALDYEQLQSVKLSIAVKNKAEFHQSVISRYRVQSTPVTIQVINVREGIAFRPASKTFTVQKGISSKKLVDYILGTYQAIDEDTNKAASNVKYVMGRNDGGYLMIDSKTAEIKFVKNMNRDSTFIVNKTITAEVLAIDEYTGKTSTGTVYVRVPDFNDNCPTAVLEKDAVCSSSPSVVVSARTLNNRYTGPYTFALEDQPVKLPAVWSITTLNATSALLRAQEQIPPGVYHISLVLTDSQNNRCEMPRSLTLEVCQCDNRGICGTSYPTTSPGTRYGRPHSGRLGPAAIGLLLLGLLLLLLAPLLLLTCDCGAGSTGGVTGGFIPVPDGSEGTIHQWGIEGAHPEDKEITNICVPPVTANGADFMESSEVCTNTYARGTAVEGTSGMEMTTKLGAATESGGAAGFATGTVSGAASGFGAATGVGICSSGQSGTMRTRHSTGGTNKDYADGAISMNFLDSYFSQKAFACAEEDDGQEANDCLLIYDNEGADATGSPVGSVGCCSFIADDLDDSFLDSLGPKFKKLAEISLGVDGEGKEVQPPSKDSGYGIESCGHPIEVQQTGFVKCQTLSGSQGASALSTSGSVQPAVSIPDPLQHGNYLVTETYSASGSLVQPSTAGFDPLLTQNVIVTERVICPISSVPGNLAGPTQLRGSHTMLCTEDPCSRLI
AGP1 TOR yeast: modulators of TOR pathway AGP1-GFP in S. cerevisiae. AID 2066. GFP response vs DMSO, % at 10 µM. 320,000 compounds, 0.02% hits. S. cerevisiae AGP1-GFP multiplex flow cytometry, 3 h; GFP as percent of DMSO wells;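 active = GFP response relative to DMSO above a set limit, near screen average plus 3 SD, cut at about 150% in these data; inconclusive = fewer than 70 cells counted for the yeast strain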;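 also: median GFP channel fluorescence of the gated AGP1 strain per well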
CIT2 TOR yeast: modulators of TOR pathway CIT2-GFP in S. cerevisiae; S. cerevisiae CIT2-GFP strain, flow cytometry, 3 h; 100 means same as DMSO wells; GFP response vs DMSO, % at 10 µM; 320,000 compounds, 0.065% hits;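 active = GFP response relative to DMSO above a set limit, near the screen mean plus 3 SD, cut at about 150% in these data; inconclusive = Fewer than 70 cells measured for a yeast strain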;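 also: ratio of well median GFP fluorescence to mean of DMSO wells on the plate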
RPL19A TOR yeast: alters RPL19A-GFP fluorescence in TOR pathway yeast screen; S. cerevisiae RPL19A-GFP strain, flow cytometry, 3 h; hits give low values; percent response vs DMSO, % at 10 µM; 330,000 compounds, 0.3% hits;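 active = percent response vs DMSO below 50%; inconclusive = fewer than 70 events counted for the yeast strain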;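 also: median channel GFP fluorescence of the barcoded RPL19A-GFP strain; ratio of sample median GFP to plate DMSO average so 100% = DMSO; lower means less RPL19A-GFP as with rapamycin TOR inhibition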
Active calls of the source: *; [ ] = remark or other dose.

CC(NC(=O)/C=C/c1ccco1)c1nc2ccccc2n1Cc1c(Cl)cccc1Cl (configuration not stated) was read as MEP2-GFP yeast 89.8, LAP4-GFP MLPCN 94.2, DSG3 Ab inh 101.4, AGP1 TOR yeast 98.5, CIT2 TOR yeast 105.4 and RPL19A TOR yeast 98.3.
For CCN(c1ccccc1)S(=O)(=O)c1nnc(NC(=O)C(C)(C)C)s1 the results were MEP2-GFP yeast 88.6, LAP4-GFP MLPCN 85.4, DSG3 Ab inh 112.0, AGP1 TOR yeast 93.8, CIT2 TOR yeast 96.8 and RPL19A TOR yeast 97.3.
For CN1C(=O)/C(=C2\SC(=S)N(CCCCCC(=O)O)C2=O)c2ccccc21 the results were MEP2-GFP yeast 98.6, LAP4-GFP MLPCN 96.1, DSG3 Ab inh 45.4*, AGP1 TOR yeast 98.3, CIT2 TOR yeast 98.4 and RPL19A TOR yeast 93.7.
`Cc1ccc(NC(=O)CCC(=O)c2ccccc2)cc1` gave DSG3 Ab inh 71.0*.
`COC(=O)c1ccc(/C=C2/SC(=S)N(CCC(=O)NCCCN3CCOCC3)C2=O)cc1` gave MEP2-GFP yeast 565.6*[may fluoresce violet], LAP4-GFP MLPCN 89.0, AGP1 TOR yeast inconclusive, CIT2 TOR yeast inconclusive and RPL19A TOR yeast 58.3.
For O=C(Nc1ccc2c(c1)oc1ccc(S(=O)(=O)N3CCCC3)cc12)C1CC1 the results were MEP2-GFP yeast 100.2, LAP4-GFP MLPCN 95.0, DSG3 Ab inh 71.0*, AGP1 TOR yeast 104.3, CIT2 TOR yeast 97.4 and RPL19A TOR yeast 99.9.
O=C1C2=C(NC(=S)NC2c2ccc(Cl)cc2)NC(c2ccc(Cl)cc2)N1c1ccc(Cl)cc1 (configuration not stated) was read as MEP2-GFP yeast 391.2*[may fluoresce violet], LAP4-GFP MLPCN inconclusive, AGP1 TOR yeast inconclusive, CIT2 TOR yeast inconclusive and RPL19A TOR yeast 55.9.
`Cc1ccccc1OCC(=O)Nc1ccccc1-c1ccccc1` gave MEP2-GFP yeast 98.0, LAP4-GFP MLPCN 104.6, DSG3 Ab inh 8.5*, AGP1 TOR yeast 103.1, CIT2 TOR yeast 94.7 and RPL19A TOR yeast 98.4.
For CN1CCN(S(=O)(=O)c2cccc(C(=O)Nc3nccs3)c2)CC1 the results were MEP2-GFP yeast 99.2, LAP4-GFP MLPCN 106.6, DSG3 Ab inh 97.4, AGP1 TOR yeast 108.9, CIT2 TOR yeast 110.2 and RPL19A TOR yeast 95.0.
CCC(C)NC(=O)Nc1ccc2c(c1)N(C)C(=O)c1ccccc1S2 (configuration not stated) was read as MEP2-GFP yeast 187.8*[may fluoresce violet], LAP4-GFP MLPCN 91.1, DSG3 Ab inh 101.8, AGP1 TOR yeast inconclusive, CIT2 TOR yeast inconclusive and RPL19A TOR yeast 60.6.
For COc1cccc(NC(=O)[C@@H]2CCCN2C(=O)[C@@H]2Cc3ccccc3CN2C(=O)OC(C)(C)C)c1 the results were MEP2-GFP yeast 159.3, LAP4-GFP MLPCN 78.1, DSG3 Ab inh 99.3, AGP1 TOR yeast 16.3, CIT2 TOR yeast inconclusive and RPL19A TOR yeast 19.2*[may fluoresce violet].
`C#CCOCCOCCOCCNc1nc(N2CCN(C(=O)CCCCCCCCCCNC(=O)[C@H](CO)n3cc(CCCCCN)nn3)CC2)nc(N2CCN(C(=O)CCCCCCCCCCNC(=O)[C@H](CCCN=C(N)N)n3cc(C[C@@H](C)CC)nn3)CC2)n1` gave MEP2-GFP yeast 97.3, LAP4-GFP MLPCN 162.0*, AGP1 TOR yeast 98.2, CIT2 TOR yeast 93.6 and RPL19A TOR yeast 72.2.
`O=c1oc2ccccc2c2c1C(c1ccc(Cl)cc1)Nc1ccc3ccccc3c1-2` (configuration not stated) gave MEP2-GFP yeast 158.7, LAP4-GFP MLPCN 91.5, DSG3 Ab inh 93.3, AGP1 TOR yeast 71.3, CIT2 TOR yeast inconclusive and RPL19A TOR yeast 39.0*[may fluoresce violet].
CN(CC(=O)Nc1cccc(F)c1)C(=O)/C=C/c1ccc2ccccc2n1 was read as MEP2-GFP yeast 99.6, LAP4-GFP MLPCN 85.7, DSG3 Ab inh 99.7, AGP1 TOR yeast 94.5, CIT2 TOR yeast 103.0 and RPL19A TOR yeast 102.1.
COc1ccc(OC)c(S(=O)(=O)N2CCN(c3ccccc3)CC2)c1 was read as MEP2-GFP yeast 102.1, LAP4-GFP MLPCN 100.7, DSG3 Ab inh 112.3, AGP1 TOR yeast 100.4, CIT2 TOR yeast 103.2 and RPL19A TOR yeast 98.5.
CCOC(=O)/C(C#N)=N/Nc1ccc(S(=O)(=O)Nc2cc(OC)nc(OC)n2)cc1 was read as MEP2-GFP yeast 92.4, LAP4-GFP MLPCN 102.9, DSG3 Ab inh 100.4, AGP1 TOR yeast 97.1, CIT2 TOR yeast 98.1 and RPL19A TOR yeast 90.3.
CCc1ccccc1N(CC(=O)NCc1ccco1)C(=O)CCC(=O)Nc1nccs1 was read as MEP2-GFP yeast 92.7, LAP4-GFP MLPCN 82.6, DSG3 Ab inh 110.5, AGP1 TOR yeast 87.3, CIT2 TOR yeast 87.1 and RPL19A TOR yeast 90.2.
`COc1ccc(-c2csc(N(CC(C)C)C(=O)c3ccco3)n2)cc1` gave MEP2-GFP yeast 106.1, LAP4-GFP MLPCN 99.7, DSG3 Ab inh 110.8, AGP1 TOR yeast 150.4*, CIT2 TOR yeast 99.7 and RPL19A TOR yeast 109.7.
